According to PubChem BioAssay:
Active and inactive are the calls of the source.

Assays:
[1] = small molecules captured by biotinylated probe aFSTL3 – biochemical, small-molecule microarray, fluorescence 635/667, stem cell growth factor project, primary screen (AID 1064); settings: higher = more signal;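 note: measures binding of the biotinylated anti-FSTL3 antibody to printed compounds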
[2] = binders from COS7 lysate, DM2A8 probe, primary screen, torsin A project, cell lysate, small-molecule microarray, fluorescence 635/667 (AID 1065); settings: higher = more signal, COS7 lysate expressing mutant human TOR1A
[3] = small molecules captured by biotinylated probe aFGF2 – biochemical, small-molecule microarray, fluorescence 635/667, stem cell growth factor project, primary screen (AID 1067); settings: higher = more signal;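 note: measures binding of biotinylated aFGF2 protein to printed compounds on slides; z-score merges feature fluorescence and signal-to-noise across triplicate slides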
[4] = small molecules captured by biotinylated probe aFGF10 – biochemical, small-molecule microarray, fluorescence 635/667, stem cell growth factor project, primary screen (AID 1071); settings: higher = more signal;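 note: score merges 667 nm spot intensity and signal to noise from triplicate slides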
[5] = target: Neurogenic locus notch homolog protein 2 (Homo sapiens) (UniProt Q04721); assay: small molecules binding Notch2 protein – biochemical, small-molecule microarray, 635 nm fluorescence, stem cell growth factors, primary screen (AID 1073); settings: higher = more signal
[6] = target: Pro-neuregulin-1, membrane-bound isoform (Homo sapiens) (UniProt Q02297); assay: small molecules binding neuregulin-1 protein – biochemical, small-molecule microarray, fluorescence 635/667, psychiatric disease protein project, primary screen (AID 1075); settings: NRG1 binding, 635 nm fluorescence, higher = more signal;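 note: score combines 667 nm spot fluorescence with signal to noise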
[7] = test system: Neuregulin-1 EGF-like domain; assay: small molecules binding NRG1 EGF domain – biochemical, small-molecule microarray, 635 nm fluorescence, primary screen (AID 1081); settings: higher = more signal;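 note: binding of the protein to compounds printed on small-molecule microarray slides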
[8] = FRG1 expression reporter modulators in myotubes – cell-based, C2C12 myotubes, firefly/Renilla luciferase, luminescence, FRG1 inhibition for FSHD, primary screen (AID 1084); settings: FRG1 promoter luciferase, higher = more signal, called active from +8 up or from −8 down
[9] = small molecules captured by biotinylated probe aFST – biochemical, small-molecule microarray, fluorescence 635/667, stem cell growth factor project, primary screen (AID 1086); settings: higher = more signal;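 note: score merges 667 nm fluorescence with signal-to-noise of each printed compound spot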
[10] = binders of probe aHhip on microarray, primary screen, stem cell growth factor project, biochemical, small-molecule microarray, fluorescence 635/667 (AID 1087); settings: higher = more signal;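 note: score merges spot fluorescence at 667nm with spot signal to noise ratio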
[11] = test system: PRMT1 (protein arginine N-methyltransferase 1); assay: small molecules binding arginine methyltransferase PRMT1 – biochemical, small-molecule microarray, 635 nm fluorescence, primary screen (AID 1088); settings: higher = more signal;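 note: binding of Prmt1 protein to compounds spotted on small-molecule microarray slides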
[12] = growth effects on S. cerevisiae YJM789 – YJM789 clinical isolate, OD600, 24 h, basal, primary screen (AID 1089); settings: higher = more signal, called active from +8 up or from −8 down;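 note: growth of clinical yeast isolate S. cerevisiae YJM 789 seeded 1000 cells per well; test concentration not given here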
[13] = S. pombe growth modifiers, basal conditions – strain 972, OD600, 24 h, no modulator, primary screen (AID 1090);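 note: basal condition with compound alone and no growth modifier present; test concentration not given here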; settings: S. pombe 972 growth, higher = more signal, called active from +8 up or from −8 down
[14] = budding yeast growth modifiers under rapamycin – strain BY4716, OD600, 96 h, primary screen (AID 1091); note: test concentration not given here; settings: S. cerevisiae BY4716 + rapamycin, higher = more signal, called active from +8 up or from −8 down
[15] = target: Torsin-1A-interacting protein 2 (Homo sapiens) (UniProt Q8NFQ8); assay: small molecules binding lysate-expressed LULL1 – cell lysate, human LULL1 lysate, 635/667 nm fluorescence, primary screen (AID 1092); settings: small-molecule microarray, hLULL1 lysate binding, 635 nm fluorescence; higher = more signal;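 note: probe is lysate of COS7 cells overexpressing human LULL1; score merges per-feature 667 nm fluorescence with signal-to-noise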
[16] = optical density change of DRC41 E. coli – strain DRC41, OD650, 24 h, E. coli filamentation project, primary screen (AID 1093);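 note: MC1000 strain lacking acrAB efflux and sulA so SOS filamentation is blocked; test concentration not given here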; settings: E. coli DRC41 growth, higher = more signal, called active from +8 up or from −8 down
[17] = probe aLefty2 binding to arrayed compounds – biochemical, biotinylated probe, 635/667 nm fluorescence, primary screen (AID 1094); settings: small-molecule microarray, higher = more signal;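 note: score merges spot fluorescence near 667 nm with spot signal-to-noise ratio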
[18] = test system: Noggin (protein binding on small-molecule microarray); assay: small molecules binding Noggin protein – biochemical, 635/667 nm fluorescence, primary screen (AID 1095); settings: 635 nm fluorescence, higher = more signal;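 note: score merges 667 nm feature fluorescence with signal to noise over triplicate slides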
[19] = target: Neurogenic locus notch homolog protein 3 (Homo sapiens) (UniProt Q9UM47); assay: small molecules binding NOTCH3 protein – biochemical, 635/667 nm fluorescence, primary screen (AID 1096); settings: small-molecule microarray, 635 nm fluorescence, higher = more signal
[20] = probe aEGFR binding to arrayed compounds – biochemical, biotinylated probe, 635/667 nm fluorescence, primary screen (AID 1097); settings: small-molecule microarray, higher = more signal;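 note: probe is a biotinylated anti-EGFR antibody binding compounds printed on slides; score combines fluorescence near 667 nm and signal to noise of each spot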

Sequence of Pro-neuregulin-1, membrane-bound isoform (Homo sapiens) (Q02297 whole entry, looked up, the tested form may be a part, canonical isoform): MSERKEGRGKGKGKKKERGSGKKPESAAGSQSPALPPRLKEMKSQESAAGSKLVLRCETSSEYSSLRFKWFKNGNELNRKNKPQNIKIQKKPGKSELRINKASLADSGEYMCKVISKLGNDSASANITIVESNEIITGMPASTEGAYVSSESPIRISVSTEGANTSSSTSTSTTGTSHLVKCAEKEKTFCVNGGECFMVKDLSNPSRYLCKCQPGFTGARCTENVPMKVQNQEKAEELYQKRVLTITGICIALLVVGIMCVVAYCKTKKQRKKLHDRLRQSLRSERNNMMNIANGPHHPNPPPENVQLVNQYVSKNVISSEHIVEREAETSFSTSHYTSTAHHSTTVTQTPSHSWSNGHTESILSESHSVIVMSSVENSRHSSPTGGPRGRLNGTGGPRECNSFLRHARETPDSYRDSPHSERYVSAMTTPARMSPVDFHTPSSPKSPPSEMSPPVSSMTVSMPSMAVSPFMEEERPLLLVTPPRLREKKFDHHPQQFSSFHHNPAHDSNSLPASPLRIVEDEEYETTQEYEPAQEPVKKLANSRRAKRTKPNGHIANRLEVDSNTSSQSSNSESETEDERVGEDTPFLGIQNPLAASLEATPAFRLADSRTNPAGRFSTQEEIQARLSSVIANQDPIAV
Sequence of Neurogenic locus notch homolog protein 2 (Homo sapiens) (Q04721 whole entry, looked up, canonical isoform): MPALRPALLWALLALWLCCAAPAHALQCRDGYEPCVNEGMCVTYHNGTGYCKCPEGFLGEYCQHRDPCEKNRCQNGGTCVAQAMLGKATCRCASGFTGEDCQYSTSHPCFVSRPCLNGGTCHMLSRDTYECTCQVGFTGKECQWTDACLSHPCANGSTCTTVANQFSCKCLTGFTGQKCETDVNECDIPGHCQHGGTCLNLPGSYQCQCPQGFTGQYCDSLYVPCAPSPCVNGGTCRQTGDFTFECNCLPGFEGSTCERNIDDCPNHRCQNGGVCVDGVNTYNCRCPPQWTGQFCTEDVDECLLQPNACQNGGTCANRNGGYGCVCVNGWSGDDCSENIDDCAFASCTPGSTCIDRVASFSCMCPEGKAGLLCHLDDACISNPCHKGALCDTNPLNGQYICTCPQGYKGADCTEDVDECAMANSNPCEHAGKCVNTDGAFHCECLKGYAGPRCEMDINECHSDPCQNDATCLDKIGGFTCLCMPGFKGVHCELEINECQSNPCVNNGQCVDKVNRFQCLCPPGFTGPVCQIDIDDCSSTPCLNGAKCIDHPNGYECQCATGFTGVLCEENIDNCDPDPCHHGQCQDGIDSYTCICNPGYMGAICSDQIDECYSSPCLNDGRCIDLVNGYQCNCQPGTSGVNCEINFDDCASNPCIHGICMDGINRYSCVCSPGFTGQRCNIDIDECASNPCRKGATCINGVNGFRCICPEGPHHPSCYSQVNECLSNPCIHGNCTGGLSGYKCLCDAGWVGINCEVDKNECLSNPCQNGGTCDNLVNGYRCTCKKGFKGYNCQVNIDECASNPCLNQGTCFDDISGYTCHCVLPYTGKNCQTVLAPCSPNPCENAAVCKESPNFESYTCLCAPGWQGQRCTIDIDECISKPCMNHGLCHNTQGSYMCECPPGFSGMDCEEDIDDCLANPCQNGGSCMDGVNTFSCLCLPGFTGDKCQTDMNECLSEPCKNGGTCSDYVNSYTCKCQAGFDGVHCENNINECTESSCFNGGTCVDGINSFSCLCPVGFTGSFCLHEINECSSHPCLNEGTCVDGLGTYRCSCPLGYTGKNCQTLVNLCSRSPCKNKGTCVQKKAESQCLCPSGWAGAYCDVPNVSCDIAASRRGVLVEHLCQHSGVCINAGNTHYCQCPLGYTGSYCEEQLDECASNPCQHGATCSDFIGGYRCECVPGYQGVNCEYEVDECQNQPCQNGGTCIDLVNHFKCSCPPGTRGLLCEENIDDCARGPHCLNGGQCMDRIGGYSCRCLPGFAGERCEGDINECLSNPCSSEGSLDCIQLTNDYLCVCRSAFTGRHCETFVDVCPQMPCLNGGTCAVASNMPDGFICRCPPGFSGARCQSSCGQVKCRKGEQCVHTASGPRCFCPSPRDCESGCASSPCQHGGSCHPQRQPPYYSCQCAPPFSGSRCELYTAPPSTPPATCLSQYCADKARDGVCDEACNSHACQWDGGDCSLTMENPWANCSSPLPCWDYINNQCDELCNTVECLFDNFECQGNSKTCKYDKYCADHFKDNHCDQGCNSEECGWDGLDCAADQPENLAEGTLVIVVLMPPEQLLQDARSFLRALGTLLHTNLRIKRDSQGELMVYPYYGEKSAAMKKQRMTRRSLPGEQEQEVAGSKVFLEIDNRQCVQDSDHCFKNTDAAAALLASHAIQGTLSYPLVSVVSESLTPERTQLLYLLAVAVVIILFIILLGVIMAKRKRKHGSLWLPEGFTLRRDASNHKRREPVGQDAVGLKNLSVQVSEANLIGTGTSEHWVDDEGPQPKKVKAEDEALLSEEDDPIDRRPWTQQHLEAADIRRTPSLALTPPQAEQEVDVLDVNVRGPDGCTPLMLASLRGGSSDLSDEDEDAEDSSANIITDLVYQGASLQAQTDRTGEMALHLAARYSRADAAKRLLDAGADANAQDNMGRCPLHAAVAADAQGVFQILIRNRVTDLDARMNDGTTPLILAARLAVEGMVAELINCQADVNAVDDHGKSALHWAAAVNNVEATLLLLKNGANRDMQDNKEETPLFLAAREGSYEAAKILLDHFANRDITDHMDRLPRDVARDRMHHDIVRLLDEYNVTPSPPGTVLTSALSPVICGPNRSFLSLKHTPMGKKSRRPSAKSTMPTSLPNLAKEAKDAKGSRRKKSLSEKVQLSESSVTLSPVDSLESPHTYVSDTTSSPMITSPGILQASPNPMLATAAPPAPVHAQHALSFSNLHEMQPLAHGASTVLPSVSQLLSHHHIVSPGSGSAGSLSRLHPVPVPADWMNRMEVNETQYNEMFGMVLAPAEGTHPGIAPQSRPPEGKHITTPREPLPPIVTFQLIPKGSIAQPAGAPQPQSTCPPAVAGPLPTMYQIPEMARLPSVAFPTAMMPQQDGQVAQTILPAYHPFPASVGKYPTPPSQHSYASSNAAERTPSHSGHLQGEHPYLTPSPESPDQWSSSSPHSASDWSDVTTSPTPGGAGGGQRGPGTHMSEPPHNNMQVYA
Sequence of Torsin-1A-interacting protein 2 (Homo sapiens) (Q8NFQ8 whole entry, looked up): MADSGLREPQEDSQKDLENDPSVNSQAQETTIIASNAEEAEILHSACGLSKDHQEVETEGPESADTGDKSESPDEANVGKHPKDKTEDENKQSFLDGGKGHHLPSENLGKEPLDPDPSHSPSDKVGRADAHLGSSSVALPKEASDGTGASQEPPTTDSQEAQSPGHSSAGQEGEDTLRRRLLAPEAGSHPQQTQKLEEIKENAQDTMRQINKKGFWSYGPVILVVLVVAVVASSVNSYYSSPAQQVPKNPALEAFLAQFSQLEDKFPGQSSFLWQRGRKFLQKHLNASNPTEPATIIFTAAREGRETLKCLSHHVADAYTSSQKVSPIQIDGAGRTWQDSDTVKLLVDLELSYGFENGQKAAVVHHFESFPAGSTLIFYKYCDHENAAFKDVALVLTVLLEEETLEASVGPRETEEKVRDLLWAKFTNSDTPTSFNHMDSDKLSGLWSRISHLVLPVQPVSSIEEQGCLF

Row | SMILES | composite z-score [1] | composite z-score [2] | composite z-score [3] | composite z-score [4] | composite z-score [5] | composite z-score [6] | composite z-score [7] | z-score [8] | composite z-score [9] | composite z-score [10] | composite z-score [11] | z-score [12] | z-score [13] | z-score [14] | composite z-score [15] | z-score [16] | composite z-score [17] | composite z-score [18] | composite z-score [19] | composite z-score [20]
1 | COCCCN1C(=O)[C@@]2(c3ccc([N+](=O)[O-])cc3)CC(=O)N(C3CCCCC3)[C@@H]2c2ccc(CO)cc21 | -0.246 | 0.178 | -0.153 | -0.118 | -0.537 | -0.214 | 0.467 | 1.07 (inactive) | -0.036 | -0.134 | 0.996 | 0.134 (inactive) | 0.734 (inactive) | -1.35 (inactive) | -0.701 | 0.56 (inactive) | -0.0782 | 0.549 | -0.37 | -0.128
2 | CN1C(=O)C2C=CC(C(O)C3=C[C@H]4C[C@@H](C3)C4(C)C)N(Nc3ccccc3)C2C1=O (stereo not given in full) | 1.23 | 0.329 | -0.0454 | 0.677 | 1.49 | 0.986 | 1.02 | 0.175 (inactive) | 1.23 | 0.064 | 0.965 | 0.443 (inactive) | 0.192 (inactive) | 1.31 (inactive) | 2.46 | 0.0208 (inactive) | 0.161 | 0.305 | 1.14 | -0.0065
3 | COCCCNC(=O)[C@@]1(Cc2ccccc2)N=C(c2ccc(OCCCO)cc2)O[C@H]1c1ccccc1 | 0.743 | 1.2 | 0.298 | 0.155 | 0.82 | 1.38 | 1.33 | -1.4 (inactive) | 1.08 | 1.17 | 1.42 | -1.69 (inactive) | -0.475 (inactive) | -1.74 (inactive) | 3.36 | 0.474 (inactive) | 0.355 | -0.416 | 0.6 | 0.265
4 | O=C1O[C@H](c2ccccc2)[C@H](c2ccccc2)N2[C@H]1[C@@H](C(=O)O)[C@]1(C(=O)Nc3ccc(C#CC4=CCCCC4)cc31)[C@H]2c1ccccc1OCCO | 0.943 | 0.914 | -0.0885 | 0.729 | 1.01 | 1.69 | 0.994 | 0.755 (inactive) | 0.792 | 1.13 | 1.53 | 1.07 (inactive) | 1.1 (inactive) | -1.55 (inactive) | 3.1 | -0.273 (inactive) | 0.196 | 1.05 | 0.941 | -0.313
5 | [N-]=[N+]=NCc1ccccc1C[C@]1(C(=O)NCC(O)CO)N=C(c2ccc(OCCCO)cc2)O[C@H]1c1ccccc1 (stereo not given in full) | 0.881 | 0.34 | -0.0039 | -0.48 | -0.316 | 0.958 | 0.849 | -0.938 (inactive) | 0.506 | 0.158 | -0.434 | -0.0234 (inactive) | 0.559 (inactive) | -1.04 (inactive) | 2.62 | 0.478 (inactive) | 0.38 | -0.918 | -1.29 | -0.0758
6 | C[C@]1(C(=O)NC2CC2)c2ccccc2C(=O)N(Cc2cc(C(F)(F)F)cc(C(F)(F)F)c2)[C@H]1c1ccc(CO)cc1 | 0.098 | 0.14 | 0.0458 | 0.31 | 1.26 | 0.354 | 1.26 | -0.583 (inactive) | 0.603 | -0.0994 | 1.38 | 0.412 (inactive) | -1.05 (inactive) | -0.0211 (inactive) | 1.32 | 1.08 (inactive) | 0.0868 | 0.829 | 0.967 | -0.0013
7 | O=C1NC(=O)C2C1C=CC(C(O)c1cccc3ccccc13)N2Nc1ccccn1 (stereo not given) | -0.0559 | 0.143 | -0.0281 | 0.357 | 1.19 | 0.961 | 0.39 | 0.661 (inactive) | 0.125 | -0.242 | 0.246 | 0.143 (inactive) | 1.14 (inactive) | -0.207 (inactive) | 1.37 | 0.213 (inactive) | 0.127 | -0.321 | -0.198 | -0.0766
8 | COc1ccc([C@H]2C[C@H]3C(Br)=C[C@@H]2C(=O)[C@]32CO2)cc1 | 0.203 | 0.133 | -0.083 | -0.126 | -0.239 | -0.152 | -0.577 | 1.96 (inactive) | 0.0125 | -0.0618 | -0.431 | 0.29 (inactive) | -3.66 (inactive) | -0.417 (inactive) | -0.807 | 1.7 (inactive) | -0.0561 | 0.101 | -0.282 | -0.217
9 | CCCC[C@@H]1C[C@H]1[C@@H](NC(=O)c1ccco1)c1ccc(Cl)cc1 | 0.159 | 0.308 | 0.0296 | 0.0982 | 1.22 | 1.01 | 1.05 | -1.51 (inactive) | 0.829 | 0.0274 | 0.44 | 0.622 (inactive) | 0.362 (inactive) | 0.384 (inactive) | 2.89 | -0.815 (inactive) | 0.164 | -0.576 | 0.889 | 0.0271
10 | COC(=O)[C@@]1(Cc2ccc(OC)cc2)[C@H]2c3cc(C(=O)N4CCCC4)n(Cc4ccc(OC)c(OC)c4)c3C[C@H]2CN1C(=O)c1ccccc1 | 1.65 | 0.188 | 0.636 | 0.199 | 1.72 | 2.16 | 1.07 | 2.25 (inactive) | 1.74 | 0.319 | 0.929 | -0.515 (inactive) | 0.835 (inactive) | 1.18 (inactive) | 3.36 | -0.148 (inactive) | 1.2 | 0.793 | 1.11 | 0.889
11 | CCOC(=O)[C@H]1C/C=C/C[C@H](C(=O)OCC)C(=O)O[C@H]2[C@@H](OC)O[C@H](CO)[C@@H](OC(=O)Nc3ccc(C#N)cc3)[C@@H]2OC1=O | 0.0283 | -0.317 | -0.0414 | 0.287 | -0.194 | 1.39 | 1.02 | -0.1 (inactive) | 0.143 | -0.119 | 0.595 | -1.87 (inactive) | -1.11 (inactive) | 32.1 (active) | 2.36 | 1.92 (inactive) | -0.162 | 0.0435 | 0.466 | -0.382
